Here are results for 26 molecules from PubChem BioAssay AID1543 (National Center for Advancing Translational Sciences (NCATS), 2009).

SMILES strings stand for the structures. Inconclusive results are not listed. Where a call stands in place of a potency, no number is given. The source made the active and inactive calls. Calls come from the whole dose curve; as a rule, active = well fitted activation curve with a large enough effect; inconclusive = small, poorly fitted or top-dose-only effect, or effect the other way; inactive = flat fitted curve, though single readings scatter.

Pyruvate kinase PKLR (Homo sapiens), sequence (P30613 whole entry, looked up): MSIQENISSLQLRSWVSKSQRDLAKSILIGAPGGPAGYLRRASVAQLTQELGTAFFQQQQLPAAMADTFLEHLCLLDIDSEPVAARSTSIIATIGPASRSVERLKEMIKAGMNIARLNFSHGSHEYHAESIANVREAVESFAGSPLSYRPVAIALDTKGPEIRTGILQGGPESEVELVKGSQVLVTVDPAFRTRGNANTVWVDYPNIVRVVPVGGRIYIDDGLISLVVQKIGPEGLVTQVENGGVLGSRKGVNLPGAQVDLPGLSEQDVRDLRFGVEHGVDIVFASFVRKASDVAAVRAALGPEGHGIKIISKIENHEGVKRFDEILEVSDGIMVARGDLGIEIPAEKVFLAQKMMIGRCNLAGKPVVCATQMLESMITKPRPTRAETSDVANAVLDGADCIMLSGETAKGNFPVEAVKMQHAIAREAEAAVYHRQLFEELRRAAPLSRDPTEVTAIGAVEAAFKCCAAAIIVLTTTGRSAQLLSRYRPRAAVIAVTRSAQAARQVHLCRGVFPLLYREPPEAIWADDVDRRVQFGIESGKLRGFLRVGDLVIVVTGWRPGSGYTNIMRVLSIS

The test deals with Pyruvate kinase PKLR (Homo sapiens) (UniProt P30613). Description: Secondary assay for Activators of Human Reticulocyte Pyruvate Kinase. The settings on record: purified hPK-R, LDH-coupled NADH fluorescence kinetic; series mostly up to 57.5 µM. An excerpt:
Confirmatory assay NIH Chemical Genomics Center [NCGC] Wael M. Rabeh, Lyudmila Nedyalkova and Hee-Wan Park [Structural Genomics Consortium, 100 College St. Toronto, Ontario, Canada] NCGC Assay Overview: Human pyruvate kinase reticulocyte (hPK-R) enzyme was supplied as a highly purified (>95% pure) preparation from Structural Genomics Consortium in Toronto (Ontario, Canada) and a secondary assay was used to evaluate compounds. This assay couples the formation of pyruvate from hPK-R using lactate dehydrogenase (LDH) and NADH. The depletion of NADH is followed in a fluorescent-based kinetic assay that follows the formation of pyruvate to lactate, as catalyzed LDH. Pyruvate kinase substrates, PEP and ADP, were present in the assay at 0.1 mM and 4 mM respectively. In this kinetic assay initial rates were determined by following the fluorescence of NADH depletion.
NCGC Assay Protocol Summary: Three uL of substrate mix (final concentration, 50 mM Tris-Cl pH 8.0, 200 mM KCl, 15 mM MgCl2, 0.1 mM PEP, 4.0 mM ADP, and 0.2 mM NADH) was dispensed into black-solid 1536 well plates. 23 nL of compounds were delivered by a pin tool and 1 uL of enzyme mix (final concentrations, 10 nM hPK-R and 1 uM of LDH) was added. Plates were immediately placed in ViewLux (Perkin Elmer) and NADH fluorescence was determined at 30 second exposure intervals for between 3 and 6 minutes. Data were normalized to the uninhibited and EC100 activation using known activators such as fructose-bis-phosphate.
On to `O=C(c1ccc2c(c1)OCCO2)N1CCN(S(=O)(=O)c2c(F)cccc2F)CC1`, for which the Potency entry is “inactive”.
Regarding `O=S(=O)(c1ccc2c(c1)OCO2)N1CCN(S(=O)(=O)c2c(F)cccc2F)CC1`, the Potency entry was “inactive”.
For `COc1ccc(S(=O)(=O)N2CCN(S(=O)(=O)c3ccc(OC)cc3)CC2)cc1` the value was “inactive”; for `CC(=O)c1cc2c(s1)c1cnn(Cc3ccccc3F)c(=O)c1n2C`, 631 nM (active); for `COc1ccc(Cn2ncc3c4sc(C)cc4n(C)c3c2=O)cc1`, 631 nM (active).
As to `O=S(=O)(c1cccc(F)c1)N1CCN(S(=O)(=O)c2ccc3c(c2)OCCO3)CC1`, the Potency entry is “inactive”.
As for `O=S(=O)(c1ccc2c(c1)OCCO2)N1CCN(S(=O)(=O)c2c(F)cccc2F)CC1`, the Potency result is “inactive”.
With `O=C(c1c(F)cccc1F)N1CCN(S(=O)(=O)c2ccc3c(c2)OCCO3)CC1` the entry was “inactive”; with `Cn1c2cc(C#N)sc2c2cnn(Cc3ccccc3F)c(=O)c21`, “inactive”; with `Cn1c2ccsc2c2cnn(Cc3ccccc3F)c(=O)c21`, 14100 nM (active).
On to `Cc1cc2c(s1)c1cnn(Cc3c(F)c(F)cc(F)c3F)c(=O)c1n2C`, for which the Potency entry is “inactive”.
For `C[C@H]1CN(S(=O)(=O)c2c(F)cccc2F)CCN1S(=O)(=O)c1ccc2c(c1)OCCO2` the value was “inactive”.
With `CSc1cc2c(s1)c1cnn(Cc3ccccc3F)c(=O)c1n2C` the figure was 708 nM (active); with `Cn1c2cc(S(C)=O)sc2c2cnn(Cc3ccccc3F)c(=O)c21` (stereo unspecified), 1120 nM (active); with `CCCCCn1ncc2c3sc(C)cc3n(C)c2c1=O`, “inactive”.
As to `C[C@H]1CN(S(=O)(=O)c2ccc3c(c2)OCCO3)CCN1S(=O)(=O)c1c(F)cccc1F`, the Potency result is “inactive”.
For `C[C@@H]1CN(S(=O)(=O)c2ccc3c(c2)OCCO3)CCN1S(=O)(=O)c1c(F)cccc1F` the value was “inactive”; for `O=S(=O)(c1ccc2ccccc2c1)N1CCN(S(=O)(=O)c2c(F)cccc2F)CC1`, “inactive”; for `CC(C)c1cc2c(s1)c1cnn(Cc3ccccc3F)c(=O)c1n2C`, 4470 nM (active).
For `O=S(=O)(c1ccc2c(c1)OCCO2)N1CCN(S(=O)(=O)c2c(F)ccc(O)c2F)CC1` the value was “inactive”; for `O=S(=O)(c1ccc2c(c1)OCCO2)N1CCN(S(=O)(=O)c2ccc3c(c2)OCCO3)CC1`, “inactive”; for `O=S(=O)(NC1CCC(NS(=O)(=O)c2c(F)cccc2F)CC1)c1ccc2c(c1)OCCO2` (stereo unspecified), “inactive”.
Turning to `Cn1c2cc(C=O)sc2c2cnn(Cc3ccccc3F)c(=O)c21`, the Potency was 398 nM (active).
With `CCc1cc2c(s1)c1cnn(Cc3ccccc3F)c(=O)c1n2C` the figure was 5620 nM (active).
With `O=S(=O)(c1ccc(Cl)cc1)N1CCN(S(=O)(=O)c2ccc3c(c2)OCCO3)CC1` the entry was “inactive”; with `O=S(=O)(c1c(F)cccc1F)N1CCN(S(=O)(=O)c2c(F)cccc2F)CC1`, “inactive”.
